# Results reported in PubChem BioAssay (NCATS).
# Records with an inconclusive call do not appear. A number with no mark means an inactive call. Activity calls are given as the source filed them. The call rests on the fitted dose curve; in most records, active means well fitted cell-killing curve with a large enough effect; inconclusive means small, poorly fitted or top-dose-only effect, or effect the other way; inactive means no such curve, though single readings can be large or run the other way.
# Assay: Quantitative High-Throughput drug screen in 47 multiple myeloma cell lines against the NCATS MIPE library collection: Karpas417_ECACC cell viability assay (AID 1918961)
# Conditions: Karpas417 myeloma viability, CellTiter-Glo ATP luminescence, 48 h; viability (% of DMSO): at 45.8 µM (top of the series)
# Text: PI: Beverly A. Mock Ph.D.
# Laboratory of Cancer Biology and Genetics,
# Center for Cancer Research, National Cancer Institute,
# National Institute of Health, Bethesda, Maryland
# Drug resistance and disease progression are common in multiple myeloma (MM) patients, underscoring the need for new therapeutic combinations. […] We hypothesized that effective combinations would reduce MYC expression and enhance p16 activity. […] These preclinical data identify potentially useful drug combinations for evaluation in drug-resistant MM and reveal potential mechanisms of combined drug sensitivity.
# Described herein is the primary MIPE qHTS used to cherrypick compounds. Validated compounds were then further tested for potential synergistic activiy.
# [1] Peat TJ, Gaikwad SM, Dubois W, Gyabaah-Kessie N, Zhang S, Gorjifard S, Phyo Z, Andres M, Hughitt VK, Simpson RM, Miller MA, Girvin AT, Taylor A, Williams D, D'Antonio N, Zhang Y, Rajagopalan A, Flietner E, Wilson K, Zhang X, Shinn P, Klumpp-Thomas C, McKnight C, Itkin Z, Chen L, Kazandijian D, Zhang J, Michalowski AM, Simmons JK, Keats J, Thomas CJ, Mock BA. Drug combinations identified by high-throughput screening promote cell cycle transition and upregulate Smad pathways in myeloma. Cancer Lett. 2023 Aug 1;568:216284. doi: 10.1016/j.canlet.2023.216284. Epub 2023 Jun 24. PMID: 37356470; PMCID: PMC10408729.
# SEQUENCE No. (e.g., 1, 2, 3, etc.); […] (e.g., Cells, Incubation, Reagent, etc.); VALUE and DESCRIPTION.
# 1; Cells; 5 uL; white, solid bottom 1536-well Greiner assay plate.
# 2; Compounds; 23 nL; Kalypsis pin tool (Wako USA) equipped with a 1536-well pin head to transfer to the assay plates.
# 3; Incubation; 48 hours; 37C incubation.
# 4; Reagent;5uL; CellTiter Glo (Promega).
# 5; Detector; 425V; Luminescence; Viewlux PerkinElmer.
# NOTES (numbers refer to Sequence numbers above)
# 1. The cell-based screening methods employed in this study were like those previously published. Briefly, the corresponding myeloma cell lines were screened in 1,536-well plates with 500 cells, 5-uL per well for inhibition of cell viability (assessed by measuring ATP levels with CellTiterGlo).
# 2. NCATS MIPE 4.0 library of approved and investigational drugs were added using the Kalypsis pin tool. Wells treated with DMSO only for 100% viability and media only wells for 0% viability were used as controls.
# 3. The assay plates were covered and incubated for 48 hours in a 37C, 5% CO2 incubator with controlled humidity.
# 4. After 48 hours, CellTilter-GloTM luminescent substrate mix (Promega) reagent was added to the assay plate and plates we incubated for 5 min at room temperature.
# 5. Signal was measured as median relative luminescence units on a ViewLux (PerkinElmer) multiplate reader.
# [1] Heske CM, Davis MI, Baumgart JT, Wilson K, Gormally MV, Chen L, Zhang X, Ceribelli M, Duveau DY, Guha R, Ferrer M, Arnaldez FI, Ji J, Tran HL, Zhang Y, Mendoza A, Helman LJ, Thomas CJ. Matrix Screen Identifies Synergistic Combination of PARP Inhibitors and Nicotinamide Phosphoribosyltransferase (NAMPT) Inhibitors in Ewing Sarcoma. Clin Cancer Res. 2017 Dec 1;23(23):7301-7311. doi: 10.1158/1078-0432.CCR-17-1121. Epub 2017 Sep 12. PMID: 28899971; PMCID: PMC6636827.
# Potency means the concentration at half of the fitted maximal effect.
Structure (SMILES),Potency,viability (% of DMSO)
Cc1cn([C@H]2C=C[C@@H](CO)O2)c(=O)[nH]c1=O,10.8 nM (active),–
Nc1ccn([C@H]2CC[C@@H](CO)O2)c(=O)n1,–,109%
CCc1cccc2c3c([nH]c12)C(CC)(CC(=O)O)OCC3 (stereo unspecified),–,212%
Cn1cnc2c1c(=O)[nH]c(=O)n2C,9350 nM (active),–
CCOC(=O)Nc1ccc(NCc2ccc(F)cc2)nc1N,–,73.1%
CN(C)c1nc(N(C)C)nc(N(C)C)n1,–,126%
CS(=O)(=O)CCNCc1ccc(-c2ccc3ncnc(Nc4ccc(OCc5cccc(F)c5)c(Cl)c4)c3c2)o1,6620 nM (active),–
CN1C(C(=O)Nc2ccccn2)=C(O)c2ccccc2S1(=O)=O,–,123%
CN(CCOc1ccc(NS(C)(=O)=O)cc1)CCc1ccc(NS(C)(=O)=O)cc1,–,145%
Cc1cn([C@H]2C[C@H](N=[N+]=[N-])[C@@H](CO)O2)c(=O)[nH]c1=O,–,84.8% (active)
CC[C@@]1(O)C(=O)OCc2c1cc1n(c2=O)Cc2cc3c(CN(C)C)c(O)ccc3nc2-1,743 nM (active),–
NC(=O)NO,1480 nM (active),–
COc1cc2c(c(OC)c1OC)-c1ccc(OC)c(=O)cc1[C@@H](NC(C)=O)CC2,3.3 nM (active),–
COc1ccc2[nH]cc(CCNC(C)=O)c2c1,–,192%
CC#C[C@]1(O)CC[C@H]2[C@@H]3CCC4=CC(=O)CCC4=C3[C@@H](c3ccc(N(C)C)cc3)C[C@@]21C,526 nM (active),–
NS(=O)(=O)c1cc2c(cc1Cl)NCNS2(=O)=O,6.6 nM (active),–

Structure (SMILES),Potency,viability (% of DMSO)
COc1ccc(C2CNC(=O)C2)cc1OC1CCCC1 (stereo unspecified),–,129%
O=C(Nc1ccc([N+](=O)[O-])cc1Cl)c1cc(Cl)ccc1O,590 nM (active),–
O=c1c(O)c(-c2ccc(O)c(O)c2)oc2cc(O)cc(O)c12,16.6 nM (active),–
CCCCc1oc2ccccc2c1C(=O)c1cc(I)c(OCCN(CC)CC)c(I)c1,13200 nM (active),–
CC12CC3CC(C)(C1)CC(N)(C3)C2,–,138%
O=C(c1ccc(OCCN2CCCCC2)cc1)c1c(-c2ccc(O)cc2)sc2cc(O)ccc12,18700 nM (active),–
CC(C)NCC(O)c1ccc(O)c(O)c1 (stereo unspecified),1480 nM (active),–
Nc1nc2c(ncn2COC(CO)CO)c(=O)[nH]1,11800 nM (active),–
Clc1ccccc1C(c1ccccc1)(c1ccccc1)n1ccnc1,9.3 nM (active),–
Cc1cnc(C(=O)NCCc2ccc(S(=O)(=O)NC(=O)NC3CCCCC3)cc2)cn1,–,120%
CC(C)NCC(O)COc1ccc(CCOCC2CC2)cc1 (stereo unspecified),–,127%
CN1CCC(=C2c3ccccc3CC(=O)c3sccc32)CC1,–,117%
O=C1c2c(O)ccc(O)c2C(=O)c2c(NCCNCCO)ccc(NCCNCCO)c21,16600 nM (active),–
CN1CCN(CCCN2c3ccccc3Sc3ccc(Cl)cc32)CC1,132 nM (active),–
CN1CCC(=C2c3ccccc3C=Cc3ccccc32)CC1,–,93.8%
